Bioassay records as filed in PubChem.
In the library only some 11% were active in any assay of this set; here they are far more common.
AMA1 RON2 block – AMA1-RON2 (P. falciparum) interaction inhibition; AlphaScreen AMA1-biotinylated RON2 peptide binding; Potency, µM (doses to about 58.2 µM), hits mostly inhibitors; hit rate 0.2% among 360,000; AID 720542; also: nearly all actives have a fitted effect of over 45% in size
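AMA1 (3D7) with his tag at 25 nM final met compounds first, then biotinylated RON2 peptide at 25 nM; detection used donor plus acceptor beads, 10 µg/mL apiece, read by AlphaScreen after 30 min at room temperature.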
Pf growth 96h – inhibits malaria parasite growth, 96 h; AID 504834; Potency, µM (series often up to 28.7 µM), actives largely listed as inhibitors; hit rate 6.9% among 320,000; P. falciparum luciferase reporter growth, 96 h
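Erythrocytes infected with luciferase-expressing P. falciparum were dispensed at 2% hematocrit and 0.05% parasitemia (final), then incubated with compounds 96 hours at 37 C in 5% CO2. Luminescence after detection reagent addition reported growth.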
AmpC no deterg – AmpC beta-lactamase inhibition without detergent; P00811; AmpC nitrocefin hydrolysis, absorbance 480 nm, 0.0001% Triton; Potency, µM (titrated, usually from 57.1 µM), most hits filed as inhibitors; hit rate 0.52% among 330,000; AID 485341; also: nearly all actives have a fitted effect of over 20% in size
Target sequence (P00811 whole entry, looked up): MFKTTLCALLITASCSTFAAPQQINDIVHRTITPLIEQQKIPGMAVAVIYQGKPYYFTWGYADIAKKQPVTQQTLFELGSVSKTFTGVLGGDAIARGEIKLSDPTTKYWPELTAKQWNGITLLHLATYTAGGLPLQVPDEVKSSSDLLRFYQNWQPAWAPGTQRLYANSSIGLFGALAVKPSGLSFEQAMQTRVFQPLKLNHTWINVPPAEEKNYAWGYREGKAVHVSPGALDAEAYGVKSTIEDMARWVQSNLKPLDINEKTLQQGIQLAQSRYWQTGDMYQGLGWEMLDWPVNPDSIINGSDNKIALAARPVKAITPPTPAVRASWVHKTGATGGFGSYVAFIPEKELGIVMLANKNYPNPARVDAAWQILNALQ
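20 mM phosphate pH 7.0 + 0.01% (detergent screen) or 0.0001% Triton X-100; 5.3 nM AmpC reagent; cpd preinc 15 min RT; nitrocefin (800 uM stock) to start; A480 q20 s × 4 min; Activity was normalised to no-enzyme and no-compound control wells.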
Pf growth 48h – P. falciparum growth inhibition at 48 hours (one generation) | Potency, µM (highest dose often 28.7 µM), most hits filed as inhibitors | AID 504832 | P. falciparum luciferase growth in erythrocytes, 48 h | hit rate 5.9% among 310,000
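Luminescence readout; reporter = integrated firefly luciferase in P. falciparum. RBC culture at 2% hematocrit, 0.1% parasitemia final, 37 C/5% CO2; decreased signal taken as growth inhibition.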
HCV inhibitor – HCV inhibition | Potency, µM (series often up to 41.8 µM), hits mostly inhibitors | hit rate 3.4% among 340,000 | Huh7.5.1 HCVcc-Cre infection, luciferase reporter, 44 h
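Cells (1,000/well) were plated 4 h before compound, then infected with HCVcc-Cre virus (~0.5 moi). After 44 h further culture, infection was read as luciferase luminescence following a 15 min substrate incubation at room temperature.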
AmpC detergent – blocks E. coli AmpC beta-lactamase in detergent assay | Potency, µM (top dose mostly 114 µM), usual class: inhibitors | P00811 | AmpC hydrolysis of nitrocefin, absorbance 480 nm, 0.01% Triton | hit rate 0.041% among 370,000; also: nearly all actives have a fitted effect of over 25% in size
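20 mM phosphate pH 7.0 + 0.01% (detergent screen) or 0.0001% Triton X-100; 5.3 nM AmpC reagent; cpd preinc 15 min RT; nitrocefin (800 uM stock) to start; A480 q20 s × 4 min; Activity was normalised to no-enzyme and no-compound control wells.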
Hits are given with their value; - = inactive; ? = inconclusive; . = not tested or not shown; ! = not confirmed by another sample; [ ] = another dose, or the depositor's remark. Calls follow the shape of the dose curve; as a rule, active = well fitted curve in the direction sought with a large enough effect; inconclusive = small, poorly fitted or top-dose-only effect, or another doubt; inactive = no such curve, though single readings can be large; an effect the other way counts as inactive or inconclusive.

SMILES | AMA1 RON2 block | Pf growth 96h | AmpC no deterg | Pf growth 48h | HCV inhibitor | AmpC detergent
Cc1c(C(=O)O)sc(=S)n1-c1ccc(Cl)cc1 | - | - | - | - | - | -
CCOc1ccccc1C(=O)Nc1nnc(C(C)C)s1 | - | - | - | . | 13µM | -
CNc1nc(Cl)nc(NC(C)(C)C)n1 | - | - | - | - | ? | -
c1ccc(CNc2ncnc3scc(-c4cccs4)c23)nc1 | - | - | - | - | ? | -
CCCn1c(SCC(=O)Nc2cc(Cl)ccc2Cl)n[nH]c1=O | - | 1.2µM | - | ? | - | -
CC1CCc2c(sc(NC(=O)CCCOc3ccc(C(C)(C)C)cc3)c2C(N)=O)C1 (stereo unspecified) | . | . | . | . | . | -
Cc1ccc(-c2nnc(Nc3ccc4c(c3)OCO4)c3ccccc23)cc1S(=O)(=O)NC(C)C | - | ? | - | 2.94µM | ? | -
COCCNc1ncnc2c1cnn2-c1cc(Cl)ccc1C | . | . | . | . | . | -
COCCn1c(-c2ccco2)csc1=Nc1cccnc1 | - | . | - | ? | - | -
Cc1ccc(C)c(CN2CCCN(Cc3ccc(F)cc3)S2(=O)=O)c1 | . | . | . | . | . | -
Clc1ccc(Cn2c(CN3CCCC3)nc3ccccc32)cc1 | . | 4.1µM! | - | ? | -[8.37 µM] | -
O=C(NNC(=O)c1cccnc1SCc1cccc([N+](=O)[O-])c1)c1ccccn1 | - | - | - | 5.22µM | ? | -
Cc1cccc(C(=O)NCC(=O)NC2CCN(Cc3ccccc3)CC2)c1 | - | . | . | . | - | .
CCOc1c(OC(C)=O)ccc(/C=C/c2ccc3cccc(OC(C)=O)c3n2)c1[N+](=O)[O-] | - | 8.3µM | - | 6.6µM | 8.9µM | -
CCC(=O)NC(c1ccco1)c1cc(Cl)c2cccnc2c1OC (stereo unspecified) | . | ? | - | ? | . | -
O=C(O)Cn1c2ccccc2c2ccccc21 | - | - | - | - | 4µM | -
O=C(Nc1ccccc1)NN(C(=O)CCl)c1ccccc1 | - | ? | - | 13µM | ? | -
Cc1cccc(CNC(=O)CCCN2C(=O)CCn3nc(-c4cccn4C)cc32)c1 | . | . | . | . | . | -
Cc1cc(NC(=O)C2C3C(=O)N(c4cccnc4)C(C(=O)NC(C)(C)C)C34C=CC2(C)O4)no1 (stereo unspecified) | - | 13µM | - | - | - | -
CCOC(=O)CC(NC(=O)c1cc2cc(Cl)ccc2oc1=O)c1ccc(C)cc1 (stereo unspecified) | . | . | . | . | . | -
Cc1ccc(C(=O)NCCc2csc(-c3cccc(F)c3)n2)cc1C | . | . | . | . | . | -
N#CCn1cc(/C=N/NC(=O)c2cc3c(ccc4ccccc43)o2)c2ccccc21 | - | 12µM | - | 9.3µM | ? | -
C/C(CC(=O)Nc1cccc2c1CCCC2)=N\NC(=O)c1cccc2ccccc12 | - | 13µM | - | - | - | ?
CCOC(=O)c1ccc(NC(=S)NNC(=O)c2cc(-c3cccnc3)nc3ccccc23)cc1 | - | - | - | 4.1µM | - | -
CCC1CCCCN1c1nc(-c2ccncc2)nc2ccccc12 (stereo unspecified) | - | - | - | . | 11.2µM | -
SMILES | AMA1 RON2 block | Pf growth 96h | AmpC no deterg | Pf growth 48h | HCV inhibitor | AmpC detergent
CCN(CC)c1ccc(/C=N/NC(=S)NCc2ccc(OC)cc2)cc1 | - | ? | - | ? | ? | -
CCCCCc1nc2c(=O)[nH]c3ccccc3c2o1 | - | 5.2µM | - | ? | - | -
CN(C)CCC(c1ccc(Cl)cc1)c1ccccn1 (stereo unspecified) | - | - | - | - | ? | ?
O=S(=O)(NCC(c1cccnc1)N1CCN(c2ccccc2)CC1)c1cc(F)ccc1F (stereo unspecified) | - | - | - | 10µM | - | -
c1ccc(-c2nnc3ccc(N4CCCC4)nn23)cc1 | - | 1µM | - | - | ? | ?
CCc1ccc(NC(=O)Cn2c(=O)ccc3cc(S(=O)(=O)N4CCCC4)ccc32)cc1 | . | . | . | . | . | -
COCCn1c(SCC(=O)Nc2ccc(Cl)c(S(=O)(=O)N(C)C)c2)nc2ccccc21 | - | . | - | 11.7µM | ? | -
Cc1ccc(C(C(=O)NC(C)(C)C)N(Cc2ccco2)C(=O)Cn2nnc(-c3cccs3)n2)cc1 (stereo unspecified) | - | - | - | 9.3µM | ? | -
